Laboratory results taken from article PMC5540273 (PLoS ONE, 2017).

What was measured:
Conditions in all cases: concentration: 1 μM, replicates: in singlicate; n = 1
[1] = system: TRPM6
[2] = system: TSSK1B
[3] = system: TSSK3
[4] = system: TTK
[5] = system: TXK
[6] = system: TYK2(JH1domain-catalytic)
[7] = system: TYK2(JH2domain-pseudokinase)
[8] = system: TYRO3
[9] = system: ULK1
[10] = system: ULK2
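Note: KINOMEscan kinase panel screen.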

Structure (SMILES) | %Inh [1] | %Inh [2] | %Inh [3] | %Inh [4] | %Inh [5] | %Inh [6] | %Inh [7] | %Inh [8] | %Inh [9] | %Inh [10]
COc1cc2ncn(-c3cc(OCc4ccncc4)c(C(N)=O)s3)c2cc1OC [GSK336313] | 24% | 0% | 11% | 0% | 6% | 3% | 13% | 0% | 16% | 0%
Cc1cccc(-c2cc(-c3c[nH]nc3-c3ccccn3)ccn2)c1 [GW679395] | 0% | 24% | 0% | 23% | 0% | 9% | 27% | 0% | 0% | 0%
O=C(NCCNc1ccnc(Nc2ccc(F)cc2)n1)Nc1ccc2c(c1)OCO2 [GSK1379882] | 26% | 0% | 24% | 15% | 100% | 21% | 28% | 0% | 0% | 0%
CCC(=O)c1c(-c2ccccc2)c2cc(Cl)ccc2c(=O)n1Cc1cc(S(C)(=O)=O)n(CC(F)F)n1 | 10% | 0% | 0% | 0% | 6% | 0% | 0% | 0% | 0% | 0%
COc1ccc(-c2cc3c(C)nc(N)nc3n([C@H]3CC[C@H](O)CC3)c2=O)cn1 | 0% | 0% | 0% | 0% | 0% | 0% | 0% | 0% | 0% | 0%
CC(C)(C)c1ccc(C(=O)Nc2cn3cc(-c4ccccc4)ccc3n2)cc1 | 0% | 0% | 8% | 0% | 9% | 0% | 6% | 5% | 0% | 49%
Nc1n[nH]c2ncc(-c3ccccc3)cc12 [SB-517081] | 21% | 16% | 4% | 33% | 0% | 45% | 92.7% | 0% | 3% | 0%
Nc1ncnc2c1ncn2-c1cccc(F)c1 [SKF-97560] | 74% | 22% | 20% | 0% | 0% | 38% | 35% | 9% | 7% | 26%
COc1cc(Nc2nccc(N3CCC(NC(=O)C4COc5ccccc5O4)C3)n2)cc(OC)c1OC (centres unmarked) [GSK1379761] | 0% | 0% | 9% | 13% | 10% | 81% | 29% | 0% | 8% | 0%
COC(=O)c1c(-c2ccccc2)c2cc(Br)ccc2c(=O)n1Cc1ccc(S(C)(=O)=O)cc1 | 2% | 0% | 0% | 31% | 12% | 7% | 15% | 1% | 0% | 13%
O=C(NCc1cccs1)c1cc(C(=O)c2c(Cl)cccc2Cl)c[nH]1 [GW823670] | 0% | 18% | 0% | 9% | 0% | 1% | 0% | 0% | 0% | 29%
O=C(Nc1n[nH]c2nc(-c3ccccc3)c(Cl)cc12)C1CC1 [SB-734909] | 29% | 0% | 0% | 0% | 4% | 25% | 16% | 0% | 22% | 20%
Nc1nc(-c2ccccc2F)c(-c2ccnc3ccccc23)s1 [GW560459] | 32% | 14% | 10% | 20% | 0% | 7% | 32% | 0% | 0% | 0%
CN1C(=O)C(Nc2ccccc2)=C(c2ccccc2)C1=O [SB-300079] | 0% | 0% | 0% | 0% | 0% | 0% | 17% | 0% | 6% | 12%
COc1cccc(C2=C(Nc3cccc(C(=O)O)c3)C(=O)NC2=O)c1 [SB-390770] | 15% | 23% | 15% | 0% | 48% | 19% | 0% | 0% | 26% | 6%
CCc1ccc(-c2ccc3c(c2)-c2nn(C)cc2S(=O)(=O)N3C)cc1 | 0% | 0% | 0% | 0% | 0% | 0% | 0% | 0% | 0% | 0%
OCCCNc1nccc(-c2c(-c3cccc(C(F)(F)F)c3)nn3cc(C(F)(F)F)ccc23)n1 [GW630813] | 0% | 0% | 6% | 0% | 0% | 14% | 13% | 0% | 0% | 0%
